Measured values from the supplement of paper PMC10849652.
About 7,900 targets were measured; listed, in parts, are those with a hit and a random draw of the rest. About 0.6% of all pairs of compound and target were hits. A number with no mark means an inactive call.

Assays:
Test in all cases: log2 fold change, soluble protein after heating vs DMSO (PISA); higher = thermal stabilisation; K562 cells, 10 uM, 30 min; active = over 0.2 and 3.5 SD of the protein, either way, in both replicates (recomputed)
IRAK-1-4 Inhibitor I = compound: C1COCCN1CCN2C3=CC=CC=C3N=C2NC(=O)C4=CC(=CC=C4)[N+](=O)[O-] [IRAK-1-4 Inhibitor I]
In short: (§1)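 Aliquots of K562 cells (2×10^6 cells/mL) treated with 10 μM compound for 30 min were heated for 3 min over 48°C-58°C. After pooling and extraction in PBS with 0.5% NP-40 at 4°C, soluble protein from a 21,000xg, 90 min spin was quantified by TMTpro 16plex LC-MS/MS with channel sums equalised. Thermal stability is expressed against control samples, from duplicates, as a log2 fold change.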

ibrutinib = compound: C=CC(=O)N1CCC[C@@H](n2nc(-c3ccc(Oc4ccccc4)cc3)c3c(N)ncnc32)C1 [ibrutinib]
In short: as §1

[1] = compound: CC(=O)c1cnc2ccc(-c3cc(Cl)c(O)c(Cl)c3)nc2c1N[C@H]1CC[C@H](CN(C)C)CC1
In short: as §1

ralimetinib = compound: CC(C)(C)Cn1c(N)nc2ccc(-c3[nH]c(C(C)(C)C)nc3-c3ccc(F)cc3)nc21 [ralimetinib]
In short: as §1

[2] = compound: CC(C)(O)CC(=O)NCCn1ccc2ncnc(Nc3ccc(Oc4cccc(C(F)(F)F)c4)c(Cl)c3)c21
In short: as §1

[3] = compound: CC(C)C1=C2N=C(C=C(N2N=C1)NCC3=CC=CC=C3)NCCCCCCN
In short: as §1

[4] = compound: CC(C)C[C@@H](C=O)NC(=O)[C@H](CC(C)C)NC(=O)[C@H](CC(C)C)NC(=O)OCc1ccccc1
In short: as §1

pinometostat = compound: CC(C)N(C[C@H]1O[C@@H](n2cnc3c(N)ncnc32)[C@H](O)[C@@H]1O)[C@H]1C[C@@H](CCc2nc3cc(C(C)(C)C)ccc3[nH]2)C1 [pinometostat]
In short: as §1

[5] = compound: CC1=C(C(CC(=O)N1)C2=CC=C(C=C2)C(F)(F)F)C(=O)NC3=C(C=C4C(=C3)C=NN4)F
In short: as §1

[6] = compound: CC1=C(C2=C(C=C1)C(=O)C3=CC=CC=C3N2CCCN)C
In short: as §1

[7] = compound: CC1=C(C=C(C=C1)NC(=O)C2=CC(=CC=C2)C(C)(C)C#N)NC3=CC4=C(C=C3)N=CN(C4=O)C
In short: as §1

[8] = compound: CC1=C(C=C(C=C1)NC(=O)C2=CC(=CC=C2)N(C)C)NC(=O)C3=CC=C(C=C3)O
In short: as §1

[9] = compound: CC1=CC=C(C=C1)SC2=C3C=C(SC3=CN=C2)C(=O)N
In short: as §1

[10] = compound: CC1=NC(=CC=C1)C2=C(N=C(N2)C(C)(C)C)C3=CC4=NC=CN=C4C=C3
In short: as §1

Nexturastat A = compound: CCCCN(Cc1ccc(C(=O)NO)cc1)C(=O)Nc1ccccc1 [Nexturastat A]
In short: as §1

vemurafenib = compound: CCCS(=O)(=O)Nc1ccc(F)c(C(=O)c2c[nH]c3ncc(-c4ccc(Cl)cc4)cc23)c1F [vemurafenib]
In short: as §1

[11] = compound: CCCS(=O)(=O)Nc1ccc(F)c(C(=O)c2c[nH]c3ncc(Cl)cc23)c1F
In short: as §1

[12] = compound: CCCc1cc(C)[nH]c(=O)c1CNC(=O)c1cc(-c2ccnc(N3CCN(C)CC3)c2)cc2c1cnn2C(C)C
In short: as §1

givinostat = compound: CCN(CC)Cc1ccc2cc(COC(=O)Nc3ccc(C(=O)NO)cc3)ccc2c1 [givinostat]
In short: as §1

barasertib = compound: CCN(CCCOc1ccc2c(Nc3cc(CC(=O)Nc4cccc(F)c4)[nH]n3)ncnc2c1)CCOP(=O)(O)O [barasertib]
In short: as §1

Chain of UniProt Q15526 (Q15526 whole entry, looked up): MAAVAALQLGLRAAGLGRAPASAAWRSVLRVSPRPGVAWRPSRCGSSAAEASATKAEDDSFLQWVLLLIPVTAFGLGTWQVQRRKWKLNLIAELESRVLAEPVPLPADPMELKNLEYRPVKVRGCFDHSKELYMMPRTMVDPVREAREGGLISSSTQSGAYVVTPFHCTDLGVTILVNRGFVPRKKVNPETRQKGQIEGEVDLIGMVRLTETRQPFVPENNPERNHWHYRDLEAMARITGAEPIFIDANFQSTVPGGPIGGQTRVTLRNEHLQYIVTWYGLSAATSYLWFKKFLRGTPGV
Chain of UniProt O60749 (O60749 whole entry, looked up): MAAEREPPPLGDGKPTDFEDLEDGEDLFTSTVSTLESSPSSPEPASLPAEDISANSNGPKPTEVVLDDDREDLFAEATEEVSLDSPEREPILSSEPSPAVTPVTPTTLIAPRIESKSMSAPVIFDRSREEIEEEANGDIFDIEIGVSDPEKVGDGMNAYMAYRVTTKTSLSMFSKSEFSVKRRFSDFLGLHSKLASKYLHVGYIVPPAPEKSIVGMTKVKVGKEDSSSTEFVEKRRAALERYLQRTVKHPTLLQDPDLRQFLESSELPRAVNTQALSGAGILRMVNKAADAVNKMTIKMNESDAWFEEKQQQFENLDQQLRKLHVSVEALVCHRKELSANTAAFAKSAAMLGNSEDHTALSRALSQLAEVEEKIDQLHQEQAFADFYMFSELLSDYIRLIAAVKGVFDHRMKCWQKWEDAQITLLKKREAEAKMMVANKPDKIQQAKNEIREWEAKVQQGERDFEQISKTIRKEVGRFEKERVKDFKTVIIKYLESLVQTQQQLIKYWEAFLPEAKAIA
Chain of UniProt O00193 (O00193 whole entry, looked up): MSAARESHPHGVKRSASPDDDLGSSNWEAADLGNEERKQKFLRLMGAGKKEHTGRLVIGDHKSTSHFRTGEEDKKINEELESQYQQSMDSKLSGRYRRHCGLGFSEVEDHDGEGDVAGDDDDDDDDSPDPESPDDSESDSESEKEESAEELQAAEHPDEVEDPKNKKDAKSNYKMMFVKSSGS
Chain of UniProt Q9ULP9 (Q9ULP9 whole entry, looked up): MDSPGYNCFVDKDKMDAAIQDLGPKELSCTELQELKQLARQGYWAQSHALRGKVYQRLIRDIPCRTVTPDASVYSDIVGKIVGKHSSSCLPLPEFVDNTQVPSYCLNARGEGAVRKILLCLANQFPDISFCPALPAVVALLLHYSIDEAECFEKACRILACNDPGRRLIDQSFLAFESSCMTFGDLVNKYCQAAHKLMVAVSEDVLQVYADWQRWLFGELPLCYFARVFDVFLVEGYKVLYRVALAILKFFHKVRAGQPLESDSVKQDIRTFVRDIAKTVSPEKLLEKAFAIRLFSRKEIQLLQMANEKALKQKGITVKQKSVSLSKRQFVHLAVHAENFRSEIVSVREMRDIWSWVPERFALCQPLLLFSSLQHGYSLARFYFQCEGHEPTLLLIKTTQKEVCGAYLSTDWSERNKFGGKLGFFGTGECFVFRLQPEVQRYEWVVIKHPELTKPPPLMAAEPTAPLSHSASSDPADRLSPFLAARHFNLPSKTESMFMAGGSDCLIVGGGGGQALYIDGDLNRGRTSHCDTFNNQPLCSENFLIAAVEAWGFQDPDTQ
Chain of UniProt O95149 (O95149 whole entry, looked up): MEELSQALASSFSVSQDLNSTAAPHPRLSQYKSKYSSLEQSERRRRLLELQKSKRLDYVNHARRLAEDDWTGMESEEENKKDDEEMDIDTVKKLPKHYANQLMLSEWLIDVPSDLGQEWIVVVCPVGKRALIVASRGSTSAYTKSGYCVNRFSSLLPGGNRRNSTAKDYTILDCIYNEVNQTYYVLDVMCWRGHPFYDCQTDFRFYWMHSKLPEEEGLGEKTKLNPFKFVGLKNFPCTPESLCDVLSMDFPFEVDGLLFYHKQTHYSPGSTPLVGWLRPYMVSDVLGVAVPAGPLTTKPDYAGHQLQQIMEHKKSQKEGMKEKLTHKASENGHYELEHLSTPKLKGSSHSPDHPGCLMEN
Chain of UniProt Q86VP1 (Q86VP1 whole entry, looked up): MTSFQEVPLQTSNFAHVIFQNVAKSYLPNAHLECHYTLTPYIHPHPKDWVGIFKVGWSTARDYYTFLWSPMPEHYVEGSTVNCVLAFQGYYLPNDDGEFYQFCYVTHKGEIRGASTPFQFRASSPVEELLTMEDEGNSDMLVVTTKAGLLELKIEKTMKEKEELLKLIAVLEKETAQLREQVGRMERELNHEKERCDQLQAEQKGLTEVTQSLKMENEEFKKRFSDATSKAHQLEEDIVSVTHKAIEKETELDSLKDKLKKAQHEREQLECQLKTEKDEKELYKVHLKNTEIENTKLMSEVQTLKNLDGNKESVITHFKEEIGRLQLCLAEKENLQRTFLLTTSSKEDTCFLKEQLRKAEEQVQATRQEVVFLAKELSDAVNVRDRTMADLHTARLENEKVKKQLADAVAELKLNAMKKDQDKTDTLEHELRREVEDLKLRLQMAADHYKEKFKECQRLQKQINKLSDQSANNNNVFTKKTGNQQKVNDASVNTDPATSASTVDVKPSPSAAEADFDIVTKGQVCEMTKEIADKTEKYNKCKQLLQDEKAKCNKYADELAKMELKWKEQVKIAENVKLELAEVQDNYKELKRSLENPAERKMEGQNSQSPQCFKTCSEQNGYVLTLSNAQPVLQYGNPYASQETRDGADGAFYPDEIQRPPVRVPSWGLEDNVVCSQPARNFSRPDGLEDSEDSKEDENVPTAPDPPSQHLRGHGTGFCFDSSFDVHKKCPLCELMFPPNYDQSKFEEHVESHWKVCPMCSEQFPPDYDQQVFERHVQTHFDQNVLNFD
Chain of UniProt P12235 (P12235 whole entry, looked up): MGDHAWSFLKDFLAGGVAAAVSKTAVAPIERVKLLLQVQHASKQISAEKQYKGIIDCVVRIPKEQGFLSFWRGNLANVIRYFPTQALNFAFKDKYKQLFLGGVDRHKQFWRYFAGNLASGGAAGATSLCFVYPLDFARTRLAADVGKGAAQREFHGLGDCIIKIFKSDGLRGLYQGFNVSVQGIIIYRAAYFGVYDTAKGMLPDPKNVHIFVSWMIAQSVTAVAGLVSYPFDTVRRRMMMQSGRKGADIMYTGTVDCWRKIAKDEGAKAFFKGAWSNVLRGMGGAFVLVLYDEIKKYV
Chain of UniProt P04920 (P04920 whole entry, looked up): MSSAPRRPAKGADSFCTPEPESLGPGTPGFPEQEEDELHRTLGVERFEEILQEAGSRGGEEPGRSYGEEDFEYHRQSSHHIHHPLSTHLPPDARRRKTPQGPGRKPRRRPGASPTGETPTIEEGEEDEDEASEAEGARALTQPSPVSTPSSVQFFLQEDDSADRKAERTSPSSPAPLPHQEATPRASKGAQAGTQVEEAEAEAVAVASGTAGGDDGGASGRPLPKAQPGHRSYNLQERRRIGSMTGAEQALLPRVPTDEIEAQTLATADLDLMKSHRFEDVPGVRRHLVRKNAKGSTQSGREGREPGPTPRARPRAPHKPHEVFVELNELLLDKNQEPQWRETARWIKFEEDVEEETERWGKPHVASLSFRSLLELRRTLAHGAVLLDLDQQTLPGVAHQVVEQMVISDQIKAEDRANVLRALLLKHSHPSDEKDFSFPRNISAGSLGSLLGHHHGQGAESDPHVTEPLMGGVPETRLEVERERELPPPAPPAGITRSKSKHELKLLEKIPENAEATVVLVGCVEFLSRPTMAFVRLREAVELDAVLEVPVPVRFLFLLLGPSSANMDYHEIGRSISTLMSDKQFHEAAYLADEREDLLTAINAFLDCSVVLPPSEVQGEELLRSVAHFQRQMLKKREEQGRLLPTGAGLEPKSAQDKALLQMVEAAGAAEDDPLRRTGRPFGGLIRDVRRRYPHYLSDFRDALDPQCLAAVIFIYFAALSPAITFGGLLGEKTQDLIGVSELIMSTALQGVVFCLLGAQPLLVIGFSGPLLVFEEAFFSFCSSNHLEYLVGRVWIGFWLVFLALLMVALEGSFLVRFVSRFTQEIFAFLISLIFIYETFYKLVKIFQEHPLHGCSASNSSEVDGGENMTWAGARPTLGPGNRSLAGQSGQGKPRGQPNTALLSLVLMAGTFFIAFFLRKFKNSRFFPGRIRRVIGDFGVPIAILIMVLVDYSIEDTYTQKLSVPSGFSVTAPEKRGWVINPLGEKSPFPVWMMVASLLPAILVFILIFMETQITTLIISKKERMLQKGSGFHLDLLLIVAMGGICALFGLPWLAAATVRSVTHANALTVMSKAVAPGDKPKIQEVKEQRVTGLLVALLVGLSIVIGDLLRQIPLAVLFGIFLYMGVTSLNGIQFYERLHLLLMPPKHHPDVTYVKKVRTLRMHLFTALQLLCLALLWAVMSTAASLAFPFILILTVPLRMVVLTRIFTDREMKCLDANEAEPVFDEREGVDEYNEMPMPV

Target	log2 fold change (IRAK-1-4 Inhibitor I)	log2 fold change (ibrutinib)	log2 fold change [1]	log2 fold change (ralimetinib)	log2 fold change [2]	log2 fold change [3]	log2 fold change [4]	log2 fold change (pinometostat)	log2 fold change [5]	log2 fold change [6]	log2 fold change [7]	log2 fold change [8]	log2 fold change [9]	log2 fold change [10]	log2 fold change (Nexturastat A)	log2 fold change (vemurafenib)	log2 fold change [11]	log2 fold change [12]	log2 fold change (givinostat)	log2 fold change (barasertib)
SNUPN (UniProt O95149)	0.037	-0.039	-0.089	-0.026	-0.045	-0.034	0.037	0.07	-0.002	-0.184	-0.078	0.052	0.013	0.026	-0.037	-0.024	-0.065	0.013	-0.017	0.024
SMAP (UniProt O00193)	0.134	-0.063	-0.021	0.007	-0.004	0.058	-0.018	-0.049	0.029	-0.021	-0.018	-0.002	-0.03	0.062	-0.059	-0.006	0.001	-0.107	-0.02	0.008
TAX1BP1 (UniProt Q86VP1)	-0.015	-0.007	-0.195	0.066	-0.008	-0.124	0.076	0.088	0.075	-0.006	0.031	-0.005	-0.014	-0.026	-0.014	-0.003	0.011	-0.055	-0.033	-0.061
SLC4A2 (UniProt P04920)	0.022	-0.024	-0.015	0.003	-0.07	-0.165	0.143	0.054	0.042	0.01	0.04	0.008	0.039	-0.017	0.046	0.002	0.035	-0.043	0.037	0.045
SPTBN1 (UniProt Q01082)	-0.079	-0.013	-0.033	0.08	0.043	-0.094	0.024	0.044	-0.012	-0.001	0.018	0.02	0.004	-0.036	0.088	0.058	0.006	0.051	0.049	0.019
TBC1D24 (UniProt Q9ULP9)	-0.025	0.022	-0.415 (active)	-0.086	-0.057	-0.09	-0.053	0.04	0.047	0.142	-0.018	-0.012	0.005	0.006	-0.024	0.019	0.046	-0.033	0.005	-0.019
SURF1 (UniProt Q15526)	0.021	-0.028	0.051	-0.04	0.036	-0.172	0.028	-0.044	0.022	0.098	0.045	-0.008	-0.019	0.087	-0.033	0.042	0.124	-0.01	-0.01	0.027
SNX2 (UniProt O60749)	0.058	0.043	-0.135	-0.014	-0.154	-0.189	0.079	0.016	0.019	0.03	0.009	-0.022	0.02	0.012	0.021	0.013	0.052	-0.036	0.073	0.037
SLC25A4 (UniProt P12235)	0.032	0.068	0.016	-0.007	0.009	0.089	0.004	-0.02	-0.031	-0.013	0.041	0.029	0.073	0.017	-0.228 (active)	-0.028	-0.02	-0.032	-0.049	-0.009
